Test results reported in PubChem BioAssay (NCI).
Compounds without any hit were thinned out: in the full panel of roughly 79,000, 15% have a hit. Values without a mark were called inactive. The source made the active and inactive calls. No stated cut-off is given here; in the data, active means growth inhibition above about 70%; inactive means the rest.

What was measured:
[1] = NCI Yeast Anticancer Drug Screen. Data for the rad52 strain (AID 147);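 further: 0% = growth of vehicle-treated control cultures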; details: S. cerevisiae rad52 mutant growth inhibition, hits give high values
Method in brief: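 Inhibition of yeast growth, referenced to vehicle controls, was the measured output for a strain with defective DNA damage repair.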

[2] = NCI Yeast Anticancer Drug Screen. Data for the wt1 strain (AID 149);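 further: 0% = growth of vehicle-treated wt1 cultures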; details: S. cerevisiae wt1 strain (SPY 50644) growth inhibition, hits give high values
Method in brief: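 wt1 yeast, compound-treated; % growth inhibition vs vehicle control.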

[3] = NCI Yeast Anticancer Drug Screen. Data for the rad50EPP+ strain (AID 151);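 further: 0% = growth of vehicle-treated control cultures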; details: S. cerevisiae rad50 mutant strain, hits give high values
Method in brief: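 Genetically defined yeast (rad50EPP+, DNA damage repair alteration) is grown with compound, and inhibition of growth is expressed relative to vehicle-treated controls.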

[4] = NCI Yeast Anticancer Drug Screen. Data for the mgt1 strain (AID 153); details: S. cerevisiae mgt1 mutant growth inhibition, hits give high values
Method in brief: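 In the mgt1 strain, test compounds were added and growth inhibition was determined relative to vehicle-treated controls.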

[5] = NCI Yeast Anticancer Drug Screen. Data for the rad50 strain (AID 155);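 further: 0% = growth of vehicle-only cultures of the same strain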; details: S. cerevisiae rad50 strain growth inhibition, hits give high values
Method in brief: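 Genetically altered yeast (DNA repair pathway); compound treatment; growth inhibition vs vehicle ctrl.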

[6] = NCI Yeast Anticancer Drug Screen. Data for the mec2-1 strain (AID 157); details: S. cerevisiae mec2-1 strain, hits give high values
Method in brief: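 Each compound was tested on mec2-1 yeast, a strain altered in DNA damage repair or cell cycle control. Growth inhibition is reported relative to vehicle.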

[7] = NCI Yeast Anticancer Drug Screen. Data for the rad14 strain (AID 159);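 further: 0% = growth of vehicle-treated control cultures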; details: S. cerevisiae rad14 strain growth inhibition, hits give high values
Method in brief: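 Test compounds were applied to a repair-deficient yeast strain. Its growth was then compared with that of cultures given vehicle alone, and inhibition was expressed relative to those controls.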

[8] = NCI Yeast Anticancer Drug Screen. Data for the sgs1 mgt1 strain (AID 161);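 further: 0% = growth of cultures given vehicle only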; details: S. cerevisiae sgs1 mgt1 strain, hits give high values
Method in brief: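 Inhibition of yeast growth, normalised to vehicle-treated controls, is reported for a strain bearing genetic alterations in DNA damage repair.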

[9] = NCI Yeast Anticancer Drug Screen. Data for the CLN2oe strain (AID 163);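 further: 0% = growth of vehicle-only control cultures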; details: S. cerevisiae CLN2oe strain, hits give high values
Method in brief: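 First, the altered yeast strain was treated with each compound; second, its growth was measured; finally, inhibition was derived by comparison with vehicle controls.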

[10] = NCI Yeast Anticancer Drug Screen. Data for the cln2 rad14 strain (AID 165);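 further: 0% = growth equal to vehicle treated cultures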; details: S. cerevisiae cln2 rad14 strain, hits give high values
Method in brief: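 Test compounds were added to cln2 rad14 yeast cultures; inhibition of growth was then determined by comparison with vehicle treatment.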

[11] = NCI Yeast Anticancer Drug Screen. Data for the bub3 strain (AID 167); details: S. cerevisiae bub3 mutant strain, hits give high values
Method in brief: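 Yeast carrying a defined mutation is treated with each compound, and growth is compared with that of vehicle-exposed cells to give inhibition.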

[12] = NCI Yeast Anticancer Drug Screen. Data for the wt2 strain (AID 169);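 further: 0% = growth of vehicle-treated yeast cultures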; details: S. cerevisiae wt2 strain growth inhibition, hits give high values
Method in brief: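 The panel's yeast strains carry defined changes in DNA repair or cell cycle genes. Each strain is grown with compound, and growth loss is scored relative to vehicle.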

[13] = NCI Yeast Anticancer Drug Screen. Data for the mlh1 strain (AID 171);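 further: 0% = growth of vehicle-treated control cultures of the same strain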; details: S. cerevisiae mlh1 strain growth inhibition, hits give high values
Method in brief: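 Inhibition values reflect reduced yeast growth in the presence of compound, referenced to vehicle controls, using a strain chosen for its alteration in DNA repair or cell cycle control.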

[14] = NCI Yeast Anticancer Drug Screen. Data for the sgs1 strain (AID 173);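 further: 0% = growth of vehicle-only control cultures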; details: S. cerevisiae sgs1 mutant, hits give high values
Method in brief: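 Vehicle-treated cultures served as reference for growth inhibition of a yeast strain altered in DNA damage repair or cell cycle control after compound exposure.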

[15] = NCI Yeast Anticancer Drug Screen. Data for the mlh1 rad18 strain (AID 175); details: S. cerevisiae mlh1 rad18 strain growth inhibition, hits give high values
Method in brief: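 Inhibition values reflect reduced growth of mutant yeast versus vehicle-treated controls following compound exposure; the mutations affect DNA damage repair.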

[16] = NCI Yeast Anticancer Drug Screen. Data for the rad18 strain (AID 177); details: S. cerevisiae rad18 mutant growth inhibition, hits give high values
Method in brief: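 Steps: expose repair-mutant yeast to compound; measure growth; express as inhibition relative to vehicle control.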

[17] = at 5.0 µM (retest, dose inferred, filed as 0.5)
[18] = at 50.0 µM (retest, dose inferred, filed as 5.0)

O=Nc1ccc(Nc2ccccc2)cc1
growth inhibition ([1]; at 1.2 µM): -40%
growth inhibition ([1]; at 3.7 µM): -58%
growth inhibition ([1]; at 11.0 µM): -71%
growth inhibition ([1]; at 33.0 µM): -11%
growth inhibition ([1]; at 100.0 µM): 96% (active)
growth inhibition ([2]; at 1.2 µM): -33%
growth inhibition ([2]; at 3.7 µM): -26%
growth inhibition ([2]; at 11.0 µM): -13%
growth inhibition ([2]; at 33.0 µM): 28%
growth inhibition ([2]; at 100.0 µM): 97% (active)
growth inhibition ([3]; at 1.2 µM): -14%
growth inhibition ([3]; at 3.7 µM): -10%
growth inhibition ([3]; at 11.0 µM): 29%
growth inhibition ([3]; at 33.0 µM): 97% (active)
growth inhibition ([3]; at 100.0 µM): 96% (active)
growth inhibition ([4]; at 1.2 µM): -50%
growth inhibition ([4]; at 3.7 µM): -60%
growth inhibition ([4]; at 11.0 µM): -32%
growth inhibition ([4]; at 33.0 µM): 63%
growth inhibition ([4]; at 100.0 µM): 97% (active)
growth inhibition ([5]; at 1.2 µM): -41%
growth inhibition ([5]; at 3.7 µM): -45%
growth inhibition [5, 17]: 2%
growth inhibition ([5]; at 11.0 µM): -32%
growth inhibition ([5]; at 33.0 µM): 39%
growth inhibition [5, 18]: 30%
growth inhibition ([5]; at 50.0 µM): 88.8% (active)
growth inhibition ([5]; at 100.0 µM): 95% (active)
growth inhibition ([6]; at 1.2 µM): -33%
growth inhibition ([6]; at 3.7 µM): -38%
growth inhibition [6, 17]: -10%
growth inhibition ([6]; at 11.0 µM): -35%
growth inhibition ([6]; at 33.0 µM): 84% (active)
growth inhibition [6, 18]: 95% (active)
growth inhibition ([6]; at 50.0 µM): 91% (active)
growth inhibition ([6]; at 100.0 µM): 97% (active)
growth inhibition ([7]; at 1.2 µM): -23%
growth inhibition ([7]; at 3.7 µM): -28%
growth inhibition ([7]; at 11.0 µM): -44%
growth inhibition ([7]; at 33.0 µM): 37%
growth inhibition ([7]; at 100.0 µM): 96% (active)
growth inhibition [8, 17]: -5%
growth inhibition [8, 18]: 13%
growth inhibition ([8]; at 50.0 µM): 93.2% (active)
growth inhibition ([9]; at 1.2 µM): -44%
growth inhibition ([9]; at 3.7 µM): -35%
growth inhibition ([9]; at 11.0 µM): -5%
growth inhibition ([9]; at 33.0 µM): 97% (active)
growth inhibition ([9]; at 100.0 µM): 96% (active)
growth inhibition [10, 17]: 29%
growth inhibition [10, 18]: 68%
growth inhibition ([10]; at 50.0 µM): 86.3% (active)
growth inhibition ([11]; at 1.2 µM): -31%
growth inhibition ([11]; at 3.7 µM): -14%
growth inhibition [11, 17]: 4%
growth inhibition ([11]; at 11.0 µM): -16%
growth inhibition ([11]; at 33.0 µM): 97% (active)
growth inhibition [11, 18]: 91% (active)
growth inhibition ([11]; at 50.0 µM): 90.5% (active)
growth inhibition ([11]; at 100.0 µM): 97% (active)
growth inhibition ([12]; at 1.2 µM): -52%
growth inhibition ([12]; at 3.7 µM): -47%
growth inhibition ([12]; at 11.0 µM): -59%
growth inhibition ([12]; at 33.0 µM): 54%
growth inhibition ([12]; at 100.0 µM): 97% (active)
growth inhibition ([13]; at 1.2 µM): -42%
growth inhibition ([13]; at 3.7 µM): -36%
growth inhibition ([13]; at 11.0 µM): -26%
growth inhibition ([13]; at 33.0 µM): 83% (active)
growth inhibition ([13]; at 100.0 µM): 96% (active)
growth inhibition ([14]; at 1.2 µM): -40%
growth inhibition ([14]; at 3.7 µM): -42%
growth inhibition ([14]; at 11.0 µM): -28%
growth inhibition ([14]; at 33.0 µM): 55%
growth inhibition ([14]; at 100.0 µM): 97% (active)
growth inhibition [15, 17]: 26%
growth inhibition [15, 18]: 93% (active)
growth inhibition ([15]; at 50.0 µM): 89.5% (active)
growth inhibition ([16]; at 1.2 µM): -33%
growth inhibition ([16]; at 3.7 µM): -24%
growth inhibition ([16]; at 11.0 µM): 9%
growth inhibition ([16]; at 33.0 µM): 77% (active)
growth inhibition ([16]; at 100.0 µM): 96% (active)

O=C1c2ccccc2CCC1(Br)Br
growth inhibition ([1]; at 1.2 µM): 11%
growth inhibition ([1]; at 3.7 µM): 27%
growth inhibition ([1]; at 11.0 µM): 81% (active)
growth inhibition ([1]; at 33.0 µM): 99% (active)
growth inhibition ([1]; at 100.0 µM): 99% (active)
growth inhibition ([2]; at 1.2 µM): 1%
growth inhibition ([2]; at 3.7 µM): 11%
growth inhibition ([2]; at 11.0 µM): 36%
growth inhibition ([2]; at 33.0 µM): 99% (active)
growth inhibition ([2]; at 100.0 µM): 99% (active)
growth inhibition ([3]; at 1.2 µM): 55%
growth inhibition ([3]; at 3.7 µM): 82% (active)
growth inhibition ([3]; at 11.0 µM): 97% (active)
growth inhibition ([3]; at 33.0 µM): 99% (active)
growth inhibition ([3]; at 100.0 µM): 99% (active)
growth inhibition ([4]; at 1.2 µM): 2%
growth inhibition ([4]; at 3.7 µM): 11%
growth inhibition ([4]; at 11.0 µM): 53%
growth inhibition ([4]; at 33.0 µM): 99% (active)
growth inhibition ([4]; at 100.0 µM): 99% (active)
growth inhibition ([5]; at 1.2 µM): 11%
growth inhibition ([5]; at 3.7 µM): 22%
growth inhibition [5, 17]: 50%
growth inhibition ([5]; at 11.0 µM): 69%
growth inhibition ([5]; at 33.0 µM): 99% (active)
growth inhibition [5, 18]: 99% (active)
growth inhibition ([5]; at 50.0 µM): 99.2% (active)
growth inhibition ([5]; at 100.0 µM): 99% (active)
growth inhibition ([6]; at 1.2 µM): 9%
growth inhibition ([6]; at 3.7 µM): 21%
growth inhibition [6, 17]: 21%
growth inhibition ([6]; at 11.0 µM): 76% (active)
growth inhibition ([6]; at 33.0 µM): 99% (active)
growth inhibition [6, 18]: 100% (active)
growth inhibition ([6]; at 50.0 µM): 99.3% (active)
growth inhibition ([6]; at 100.0 µM): 99% (active)
growth inhibition ([7]; at 1.2 µM): 7%
growth inhibition ([7]; at 3.7 µM): 14%
growth inhibition ([7]; at 11.0 µM): 51%
growth inhibition ([7]; at 33.0 µM): 99% (active)
growth inhibition ([7]; at 100.0 µM): 99% (active)
growth inhibition [8, 17]: 63%
growth inhibition [8, 18]: 99% (active)
growth inhibition ([8]; at 50.0 µM): 99.2% (active)
growth inhibition ([9]; at 1.2 µM): 9%
growth inhibition ([9]; at 3.7 µM): 13%
growth inhibition ([9]; at 11.0 µM): 93% (active)
growth inhibition ([9]; at 33.0 µM): 99% (active)
growth inhibition ([9]; at 100.0 µM): 99% (active)
growth inhibition [10, 17]: 18%
growth inhibition [10, 18]: 100% (active)
growth inhibition ([10]; at 50.0 µM): 99.4% (active)
growth inhibition ([11]; at 1.2 µM): 1%
growth inhibition ([11]; at 3.7 µM): 15%
growth inhibition [11, 17]: 61%
growth inhibition ([11]; at 11.0 µM): 74% (active)
growth inhibition ([11]; at 33.0 µM): 99% (active)
growth inhibition [11, 18]: 99% (active)
growth inhibition ([11]; at 50.0 µM): 99.2% (active)
growth inhibition ([11]; at 100.0 µM): 99% (active)
growth inhibition ([12]; at 1.2 µM): 5%
growth inhibition ([12]; at 3.7 µM): 13%
growth inhibition ([12]; at 11.0 µM): 62%
growth inhibition ([12]; at 33.0 µM): 99% (active)
growth inhibition ([12]; at 100.0 µM): 99% (active)
growth inhibition ([13]; at 1.2 µM): 7%
growth inhibition ([13]; at 3.7 µM): 13%
growth inhibition ([13]; at 11.0 µM): 72% (active)
growth inhibition ([13]; at 33.0 µM): 99% (active)
growth inhibition ([13]; at 100.0 µM): 99% (active)
growth inhibition ([14]; at 1.2 µM): 13%
growth inhibition ([14]; at 3.7 µM): 23%
growth inhibition ([14]; at 11.0 µM): 76% (active)
growth inhibition ([14]; at 33.0 µM): 99% (active)
growth inhibition ([14]; at 100.0 µM): 99% (active)
growth inhibition [15, 17]: 85% (active)
growth inhibition [15, 18]: 99% (active)
growth inhibition ([15]; at 50.0 µM): 99.3% (active)
growth inhibition ([16]; at 1.2 µM): 13%
growth inhibition ([16]; at 3.7 µM): 23%
growth inhibition ([16]; at 11.0 µM): 75% (active)
growth inhibition ([16]; at 33.0 µM): 99% (active)
growth inhibition ([16]; at 100.0 µM): 99% (active)
